Bioassay records (PubChem)
T cruzi growth-1: blocks T. cruzi growth in NIH3T3 culture. T. cruzi beta-gal in NIH3T3, GalScreen luminescence, 90 h. inhibition, % at 8.34 µM. hit rate 5.9% among 77,000;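 active means mean inhibition above about 93%, with at least 55% of replicates each passing it, limit read from the data, passing the limit was not always enough; inconclusive means only one of those two conditions holds; inactive means neither condition holds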
C diff growth: C. difficile growth inhibition | Clostridium difficile clinical isolate growth, OD600, 24 h; hits give low values | growth activity, negative = inhibition, % at 16 µg/mL (by protocol) | hit rate 0.25% among 86,000;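 active means mean growth activity at or below -80% and every replicate also at or below -80%; inconclusive means mean at or below -80% but some replicate above -80%; inactive means mean growth activity above -80%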
T cruzi growth-2: Trypanosoma cruzi proliferation inhibition | shares compounds with T cruzi growth-1 | T. cruzi beta-gal in NIH3T3, GalScreen luminescence, 90 h | inhibition, % at 8.35 µM | hit rate 72% among 5,600;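 active means mean replicate inhibition above about 95% and at least 55% of replicates individually reaching it, limit read from the data; inconclusive means only one of the two criteria is met; inactive means neither criterion is met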
T cruzi growth-3: blocks T. cruzi growth in NIH3T3 host cells | T. cruzi beta-gal in NIH3T3, GalScreen luminescence, 90 h | inhibition, % at 2.09 µM | hit rate 21% among 5,600 | shares compounds with T cruzi growth-1;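 active means mean inhibition above about 95%, with at least 55% of replicates also reaching it, limit read from the data; inconclusive means meets just one of the two conditions; inactive means meets neither condition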
NIH3T3 tox: kills mouse NIH/3T3 fibroblasts; NIH/3T3 viability, CellTiter-Glo ATP luminescence, 90 h; cytotoxicity (signal decrease), % at 8.35 µM; AID 651742; hit rate 14% among 5,600; shares compounds with T cruzi growth-1;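 active means mean signal decrease across replicates above about 35% based on untreated-well scatter, with enough replicates individually passing, limit read from the data; inconclusive means no rule stated though some were filed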
NIH3T3 tox 2: kills mouse NIH/3T3 fibroblasts; shares compounds with T cruzi growth-1; hit rate 56% among 5,600; NIH/3T3 viability, CellTiter-Glo ATP luminescence, 90 h; inhibition, % at 24.9 µM; AID 651744;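 active means mean loss of cell viability signal at or above a set limit, and enough replicates individually reaching it; inconclusive means meets only the mean limit or only the replicate share; inactive means meets neither condition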
Each line names hits and unclear results; the compound was inactive in the other large screens (follow-up assays come after a bar, where shown); ! = repeats disagree. The sample as a whole holds a higher share of hits than the screen did.

CC(=O)N1[C@@H]2Cn3c(ccc(-c4ccccc4F)c3=O)[C@H]1[C@@H](C(=O)NC1CCC1)[C@@H]2CO	none
C[C@H](CO)N1C[C@H](C)[C@H](CN(C)Cc2ccncc2)Oc2cc(C#CCN(C)C)ccc2S1(=O)=O	none
COc1ccc(-c2cnc3c(c2)C(=O)N([C@H](C)CO)C[C@H](C)[C@H](CN(C)C(=O)Cc2ccncc2)O3)cc1	none
CNC[C@H]1OCCCC[C@H](C)Oc2ccc(NS(=O)(=O)c3ccc(OC)cc3)cc2C(=O)N([C@@H](C)CO)C[C@H]1C	none
O=C(CN1CCOCC1)N1CCCCN2[C@H](CO)[C@H](c3ccc(-c4ccccc4F)cc3)[C@@H]2C1	none
CO[C@H]1CC[C@H]2CCN(C)C(=O)CC3(CCCCC3)CN(C)C(=O)c3cc(C#N)ccc3OC[C@H]1O2	none
Cc1cccc(S(=O)(=O)N2C[C@H](O)COC[C@@H]3O[C@@H](CC(=O)Nc4ccc(-c5ccccc5)cc4)CC[C@H]32)c1	T cruzi growth-1 111 | T cruzi growth-2 97 | T cruzi growth-3 inconclusive | NIH3T3 tox 60 | NIH3T3 tox 2 78
C[C@H](O)C#Cc1ccc2c(c1)O[C@@H](CN(C)Cc1ccncc1)[C@H](C)CN([C@@H](C)CO)S2(=O)=O	T cruzi growth-1 110 | T cruzi growth-2 98 | T cruzi growth-3 inactive | NIH3T3 tox inactive | NIH3T3 tox 2 50
CN1c2ccc(-c3ccc(F)cc3)cc2[C@@H]2[C@@H](CCN2C(=O)c2ccncc2)[C@H]1CO	none
O=C(C[C@@H]1C[C@@H]2c3cc(NS(=O)(=O)c4ccc(F)cc4)ccc3O[C@@H]2[C@H](CO)O1)NCc1ccc(Oc2ccccc2)cc1	T cruzi growth-1 105.0 | T cruzi growth-2 99.9 | T cruzi growth-3 inactive | NIH3T3 tox inactive | NIH3T3 tox 2 inactive
O=S(=O)(Cc1ccccc1)NCC[C@@H]1CC[C@@H](NS(=O)(=O)c2ccccc2)[C@H](CO)O1	none
C[C@H]1CCCCO[C@H](CN(C)Cc2ccc(Cl)c(Cl)c2)[C@@H](C)CN([C@@H](C)CO)C(=O)c2cc(NC(=O)Nc3cccc4ccccc34)ccc2O1	T cruzi growth-1 inconclusive | T cruzi growth-2 112 | T cruzi growth-3 111 | NIH3T3 tox inactive | NIH3T3 tox 2 inactive
C[C@H]1CN([C@@H](C)CO)C(=O)c2cc(NC(=O)C3CC3)ccc2O[C@H]1CN(C)S(C)(=O)=O	none
O=S(=O)(Cc1ccccc1)N1CCCCN2[C@H](CO)[C@H](c3ccc(-c4cccnc4)cc3)[C@@H]2C1	none
Cc1ccc(-c2ccc3c(c2)O[C@@H](CN(C)Cc2ccc(F)cc2)[C@H](C)CN([C@@H](C)CO)S3(=O)=O)cc1	T cruzi growth-1 inconclusive | T cruzi growth-2 96 | T cruzi growth-3 103 | NIH3T3 tox 63 | NIH3T3 tox 2 105
C[C@@H]1CN([C@@H](C)CO)S(=O)(=O)c2ccc(C#CCN(C)C)cc2O[C@H]1CN(C)Cc1ccccc1	T cruzi growth-1 108.9 | T cruzi growth-2 105.0 | T cruzi growth-3 97.8 | NIH3T3 tox inactive | NIH3T3 tox 2 104.3
C[C@H]1CCCCO[C@@H](CN(C)C(=O)Nc2ccc3c(c2)OCO3)[C@@H](C)CN([C@@H](C)CO)C(=O)c2cc(NC(=O)c3ccccc3)ccc2O1	none
CO[C@@H]1CC[C@@H]2CCN(C)C(=O)[C@H](C)N(C)C(=O)c3cccc(C#N)c3OC[C@H]1O2	none
COc1ccc(-c2ccc3n(c2=O)C[C@H]2[C@H](CO)[C@@H](C(=O)NCCN4CCCCC4)N(C)[C@@H]32)cc1	none (no result: T cruzi growth-1)
CNC[C@H]1Oc2ccc(NC(=O)C3CC3)cc2CC(=O)N([C@@H](C)CO)C[C@@H]1C	none
COc1ccc(CN(C)C[C@H]2OCCCC[C@@H](C)Oc3ccc(NC(=O)Nc4cccc5ccccc45)cc3C(=O)N([C@@H](C)CO)C[C@@H]2C)cc1	T cruzi growth-1 inconclusive | T cruzi growth-2 97 | T cruzi growth-3 101 | NIH3T3 tox 41 | NIH3T3 tox 2 103
O=C(C1CCOCC1)N1CC(=O)N2[C@@H](CO)[C@@H](c3ccc(C#Cc4cccc(F)c4)cc3)[C@@H]2C1	none (no result: T cruzi growth-1)
C[C@@H]1CN([C@@H](C)CO)C(=O)Cc2cc(NC(=O)Nc3ccc(C(F)(F)F)cc3)ccc2O[C@H]1CN(C)Cc1ccc2c(c1)OCO2	none
COCC(=O)N(C)C[C@@H]1Oc2cc(C#CC3CCCC3)ccc2S(=O)(=O)N([C@@H](C)CO)C[C@@H]1C	none (no result: C diff growth)
Cc1cc(C(=O)Nc2cccc3c2O[C@@H](CN(C)S(=O)(=O)c2ccc(F)cc2)[C@H](C)CN([C@@H](C)CO)C3=O)n(C)n1	none
COc1ccc(-c2ccc3c(c2)O[C@H](CN(C)C(=O)Nc2ccccc2F)[C@H](C)CN([C@@H](C)CO)S3(=O)=O)cc1	T cruzi growth-1 96 | T cruzi growth-2 105 | T cruzi growth-3 inactive | NIH3T3 tox inactive | NIH3T3 tox 2 72
Cc1ccc(S(=O)(=O)Nc2ccc3c(c2)C(=O)N([C@@H](C)CO)C[C@@H](C)[C@@H](CN(C)C(=O)Nc2cccc4ccccc24)OCCCC[C@H](C)O3)cc1	none
O=C(C1CCOCC1)N1CC[C@H]2[C@H](CO)Nc3ccc(-c4cccc(F)c4)cc3[C@H]21	none
N#C[C@H]1[C@@H](c2ccc(-c3ccncc3)cc2)[C@@H](CO)N1C(=O)Cc1ccccc1	T cruzi growth-1 inconclusive | T cruzi growth-2 103.5 | T cruzi growth-3 inactive | NIH3T3 tox inactive | NIH3T3 tox 2 43.7
C/C=C/c1ccc2c(c1)O[C@@H](CN(C)C(=O)c1ccccc1)[C@H](C)CN([C@H](C)CO)S2(=O)=O	none (no result: T cruzi growth-1)
C[C@@H]1CN([C@@H](C)CO)C(=O)c2cc(NC(=O)Cc3ccccc3)ccc2O[C@H]1CN(C)Cc1ccc(C(F)(F)F)cc1	T cruzi growth-1 inconclusive | T cruzi growth-2 100.6 | T cruzi growth-3 inactive | NIH3T3 tox inactive | NIH3T3 tox 2 59.9
COCC(=O)N1CC[C@@H]2[C@H](CO)Nc3ccc(C#Cc4cccc(F)c4)cc3[C@@H]21	none
C[C@@H](O)C#Cc1ccc2c(c1)O[C@H](CN(C)Cc1ccccc1)[C@@H](C)CN([C@@H](C)CO)S2(=O)=O	none
C[C@@H]1CN([C@@H](C)CO)C(=O)c2cc(NS(=O)(=O)c3ccc(F)cc3)ccc2O[C@@H](C)CCCCO[C@H]1CN(C)C(=O)Nc1cccc2ccccc12	T cruzi growth-1 100 | T cruzi growth-2 108 | T cruzi growth-3 inactive | NIH3T3 tox inactive | NIH3T3 tox 2 inactive
CO[C@H]1CN(C)C(=O)c2cc(NC(=O)Nc3ccccc3)ccc2OC[C@H](C)N(C(=O)Nc2c(C)noc2C)C[C@H]1C	none (no result: C diff growth)
Cc1noc(C)c1S(=O)(=O)Nc1ccc2c(c1)CC(=O)N([C@@H](C)CO)C[C@H](C)[C@@H](CN(C)C(=O)Nc1ccc3c(c1)OCO3)O2	none
C[C@@H]1CN([C@@H](C)CO)C(=O)c2cc(NS(=O)(=O)c3cn(C)cn3)ccc2O[C@H]1CN(C)C(=O)Nc1ccccc1	none
COc1ccc(S(=O)(=O)N(C)C[C@@H]2Oc3ccc(NC(=O)CCN4CCOCC4)cc3CC(=O)N([C@@H](C)CO)C[C@H]2C)cc1	none
